E-sel TNF inh: TNF alpha driven E-selectin expression inhibition; hit rate 0.71% among 120,000; HUVEC TNFa-induced E-selectin immunofluorescence, high content; inhibition, % at 2 µM;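 active = inhibition above the batch mean plus 3 SD, and confirmed as a hit on visual image review, cut at about 43% in these data; inconclusive = passes the inhibition cutoff but fails visual image review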;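 also: 0% = TNF-stimulated DMSO wells and 100% = unstimulated control wells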
VCAM1 TNFa inh: reduces TNF alpha induced VCAM1 expression in HUVEC; hit rate 0.48% among 95,000; HUVEC TNFa-induced VCAM-1 immunofluorescence, high-content imaging; inhibition, % at 2 µM;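 active = inhibition above the batch mean plus 3 SD, with images confirmed as a hit by eye, cut at about 37% in these data; inconclusive = inhibition above that limit but hit not confirmed in images; inactive = inhibition not above that limit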;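 also: 0% = TNF-stimulated DMSO wells and 100% = unstimulated control wells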
F-actin modifier: alters cytoskeleton assembly in HUVEC cells. HUVEC TNFa F-actin phalloidin imaging, high content. hit rate 0.18% among 91,000. AID 836. inhibition, % at 2 µM;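 active = inhibition above the batch mean plus 3 SD and confirmed as a hit by visual image inspection, cut at about 30% in these data, passing the limit was not always enough; inconclusive = above the inhibition threshold but rejected on visual inspection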
TNFa cytotox: HUVEC cytotoxicity counter-screen, TNF alpha stimulated | hit rate 0.17% among 93,000 | HUVEC TNFalpha-stimulated, Hoechst cell count, imaging | cell count reduction, % at 2 µM | AID 848;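 active = cell count reduction exceeding the screen mean by over 5 SD, scaled to untreated wells per plate, cut at about 78% in these data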;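 also: cells counted after 24 h of TNF alpha exposure following the 1 h pretreatment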
* marks the source's active call; other numbers are inactive results; ? = inconclusive; · = no result shown. Most compounds without a hit are left out; they make up all but 1% or so of the library.

SMILES	E-sel TNF inh	VCAM1 TNFa inh	F-actin modifier	TNFa cytotox
COCC(=O)Nc1ccc(S(=O)(=O)Nc2ccccn2)cc1	-17	·	·	·
CC(=O)NC(Cc1c[nH]c2ccccc12)C(=O)OCC(=O)Nc1ccc2c(c1)OCO2 (stereo not drawn)	·	12	8	-22
COc1ccc(OCC2CNC(=O)O2)cc1 (stereo not drawn)	96*	·	·	·
O=C(O)C1CCCN1S(=O)(=O)c1ccc(Br)s1 (stereo not drawn) (tested in a mixture with another compound)	90*	-10	7	-12
Fc1ccc(Nc2ccc3ccccc3n2)c(F)c1	-65	·	·	·
COc1ccc(C2=Nn3c(nnc3-c3ccncc3)SC2)cc1OC	-8	3	9	-15
O=C1CC(N(Cc2ccc3c(c2)OCO3)C(=O)Nc2ccc(F)cc2)C(=O)N1c1ccccc1 (stereo not drawn)	-20	-5	1	-17
O=C(Nc1ccccc1N1CCOCC1)c1ccc2nc[nH]c2c1	-11	·	·	·
CCOC(=O)c1ccc(NC(=O)Cn2nnc(-c3ccccc3)n2)cc1	·	88*	23	98*
O=C(NC(=O)c1cccc(OC(F)(F)C(F)F)c1)OC1CCS(=O)(=O)C1 (stereo not drawn)	54*	·	·	·
COc1ccc(N2CCN(c3ncccn3)CC2)cc1	-6	-2	1	-12
O=C(NCc1nc(-c2ccccc2)no1)c1ccc2c(c1)OCO2	100*	-5	6	-7
c1ccc2c(c1)nc(NC1CCCCC1)c1nncn12	·	9	12	-16
CCOC(=O)c1cnn(-c2nc(-c3ccc(C)cc3)cs2)c1C(F)(F)F	·	96*	-68	77
COc1ccc(-n2nnnc2-c2cnc(N3CCCC3)nc2C(F)(F)F)cc1	100*	-1	6	-8
CCc1ccc(N2CC(C(=O)Nc3cccnc3)CC2=O)cc1 (stereo not drawn)	63*	3	-10	-9
c1ccc(Oc2ccc(-c3ccnc4nc(N5CCN(c6ccccc6)CC5)nn34)cc2)cc1	53*	30	21	-8
COc1ccc2c(c1)C(C1C(=O)CCCC1=O)c1ccccc1O2 (stereo not drawn)	13	-27	-12	-29
CCCC(=O)C1=C(O)C(C(=O)OC)C(C)(C)CC1=Nc1ccc(OC)cc1 (stereo not drawn)	-15	·	·	·
CCC(CC)c1nnc(NC(=O)CCCN2C(=O)c3ccccc3C2=O)s1	13	15	0	-6
Cc1ccccc1-n1nnnc1SCc1csc(-c2ccccc2)n1	-30	0	-8	-24
COc1ccccc1-c1nnc2n1N=C(c1ccc(O)c(O)c1)CS2	29	96*	2	56
Cc1c(NC(=O)CN2CC(C)OC(C)C2)c(=O)n(-c2ccccc2)n1C (stereo not drawn)	66*	16	9	2
CCOc1cc(/C=N/NC(=O)C(=O)NCc2cccnc2)ccc1O	23	·	·	·
Cc1ccc2oc(=O)n(CCCOc3ccccc3)c2c1	68*	-11	14	16
SMILES	E-sel TNF inh	VCAM1 TNFa inh	F-actin modifier	TNFa cytotox
COc1ccccc1N1CCN(C(=O)c2ccc(Br)s2)CC1	80*	·	·	·
O=C(CN1C(=O)C2CCc3[nH]c4ccccc4c3C2C1=O)N1CCCC1 (stereo not drawn)	·	68	-27	86*
CCOC(=O)N1CCN(C(=O)C(C)(C)Oc2ccc(Cl)cc2)CC1	·	12	6	-36
N#CCc1ccc(NS(=O)(=O)c2cccs2)cc1	64*	·	·	·
COc1ccc(-c2nc(CNS(=O)(=O)c3ccc(OC)c(OC)c3)cs2)cc1	58*	8	-7	-38
CCC(SCC(=O)OC)C(=O)Nc1nnc(C(C)C)s1 (stereo not drawn)	67*	3	19	-28
O=C(CN1CCc2[nH]c3ccccc3c2C1)N1CCCCC1	·	26	0	-30
CCC(=O)Nc1nnc(-c2ccccn2)o1	68*	·	·	·
CO/C([O-])=N/c1c[n+](-c2ccc(Cl)cc2)no1	59*	-4	30	-8
O=C1c2oc3ccccc3c(=O)c2C(c2cccc(O)c2)N1CCCN1CCOCC1 (stereo not drawn)	3	17	18	-31
COC(=O)c1ccccc1NC(=O)c1ccco1	-8	0	0	-11
CC1=CC(C)(C)N(S(=O)(=O)c2ccc(C)cc2)c2cc(C)ccc21	16	38*	4	58
CCOC(=O)C1CCN(C(=O)COc2ccc(N(C)S(=O)(=O)c3ccc(C)cc3)cc2)CC1	18	·	·	·
CC(C)(C)SCCNC(=O)CN(c1ccc(F)cc1)S(C)(=O)=O	·	90*	-36	79*
COc1ccc(-c2cc3ccc(OCc4nn[nH]n4)cc3oc2=O)cc1OC	-32	51*	14	77
Cc1cc(C(=O)NN)c2cc(Br)ccc2n1	-10	56*	12	52
COc1ccc(NC(=O)N(Cc2ccc3c(c2)OCO3)C2CC(=O)N(c3ccc(OC)cc3)C2=O)cc1 (stereo not drawn)	0	-18	32*	-16
Cn1cccc1C(=O)OCC(=O)Nc1cc(C(C)(C)C)nn1-c1ccccc1	12	-7	72*	-6

Source: PubChem (Columbia University Molecular Screening Center)
